The supplement of paper PMC3334620
Over roughly 33,000 sequences, “E-score (-0.5 to 0.5)” has its median near -0.0034; the highest 2% begin near 0.25. The list comes from a sample in which the highest values are over-represented; it also holds similar and randomly drawn sequences.

Each sequence was assayed against T1, Yap3 (UniProt P38749) (assay: PBM E-score (8-mer binding enrichment) (E-score (-0.5 to 0.5)); higher = stronger / more preferred TF binding). Details: protein concentration: 100 nM; construct: GST-full length.
T1 sequence: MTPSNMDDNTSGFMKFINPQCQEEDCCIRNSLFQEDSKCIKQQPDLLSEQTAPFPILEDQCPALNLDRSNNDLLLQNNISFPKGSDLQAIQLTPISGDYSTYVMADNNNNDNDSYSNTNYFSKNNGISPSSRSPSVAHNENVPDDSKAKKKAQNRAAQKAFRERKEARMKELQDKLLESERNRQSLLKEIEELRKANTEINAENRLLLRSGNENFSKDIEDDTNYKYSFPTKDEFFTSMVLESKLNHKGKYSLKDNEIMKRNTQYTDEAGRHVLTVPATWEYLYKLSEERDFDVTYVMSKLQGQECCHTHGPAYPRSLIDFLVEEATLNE
How it was run: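 Bound GST-tagged yeast transcription factors, applied at about 100-200 nM to double-stranded universal all-10-mer Agilent arrays, were detected with fluorescent anti-GST. Scans were normalised with masliner. A modified Wilcoxon-Mann-Whitney statistic, the E-score, was assigned to each ungapped eight-base word pooled with its reverse complement by the Universal PBM Analysis Suite.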

Row | Sequence | PBM E-score
1 | CAATTATA | 0.167
2 | AAATAAGC | 0.12
3 | GTATAGTA | 0.143
4 | AATTACTG | 0.218
5 | AGAGCTCC | -0.275
6 | ATCGACTA | 0.0167
7 | AGTGATCC | -0.0505
8 | AAAAATAT | 0.342
9 | CGAGCCAC | -0.228
10 | CTGAGAAA | 0.0446
11 | AACTAGCT | -0.0564
12 | AACATCTC | 0.08
13 | ATTTAAGG | 0.0621
14 | GAAAATCA | 0.132
15 | CGATCGTA | 0.126
16 | ATGTAAGG | 0.129
17 | CGTAATGA | 0.241
18 | ACACTTGC | 0.0282
19 | TGAAAGCA | 0.254
20 | AATCCGGA | 0.256
21 | AATCAGAA | 0.0468
22 | CTACGGAA | 0.068
23 | AAATTATG | 0.208
24 | CTTAATAA | 0.275
25 | GCAGATAA | -0.0214

Row | Sequence | PBM E-score
26 | CACGCCTA | -0.1
27 | CGCGCTTA | 0.265
28 | AGCAACTA | 0.143
29 | AGGTGCCG | -0.101
30 | GCTCGCGA | 0.109
31 | CGTGGATA | -0.0137
32 | AGCGATTA | 0.00413
33 | GAACTGTA | 0.208
34 | AATTACCA | 0.256
35 | CCATTTTA | 0.222
36 | AACATACG | 0.183
37 | AGCTTGCG | -0.219
38 | AACTATAA | 0.186
39 | AGACTTCC | -0.161
40 | ACTATTCG | 0.231
41 | AGTAGATC | -0.0265
42 | ACAACAGA | -0.0683
43 | AATGCACG | -0.00779
44 | ACTATAAA | 0.237
45 | ACTCTAAG | -0.0616
46 | CACCTTCA | 0.014
47 | TACTATAA | 0.266
48 | AATACAAA | 0.259
49 | AGACAATA | 0.339
50 | GACGTAAA | 0.0343

Row | Sequence | PBM E-score
51 | TAAACTAA | 0.282
52 | ATAAAAAT | 0.199
53 | GCAAATTA | 0.262
54 | CCAGCAAA | 0.0803
55 | ACGACCTG | -0.18
56 | ATTCAATC | 0.0991
57 | CAGGGTCC | -0.29
58 | AAAAATAG | 0.225
59 | ATATTCTC | 0.295
60 | CTATGGGA | -0.103
61 | ATTACGCA | 0.233
62 | GTAATGGA | 0.288
63 | CTCGACGC | 0.0226
64 | ACTGATCA | 0.131
65 | CCTAACAG | 0.0154
66 | GAATTGCA | 0.101
67 | CGGTGTGA | 0.115
68 | TCGATGCA | -0.0467
69 | CTATTATA | 0.145
70 | GACATTCC | -0.186
71 | GCTAATTA | 0.279
72 | AATTATGC | 0.273
73 | CGTAAATC | -0.00431
74 | AATATTTC | 0.154
75 | AAAGCTGT | 0.15

Row | Sequence | PBM E-score
76 | AGACATAT | 0.185
77 | GGACGTAA | -0.0155
78 | AGACTGTC | -0.163
79 | AAGAACGA | 0.142
80 | ATATTATA | 0.186
81 | ATACTACC | 0.0377
82 | AAAATGAC | 0.13
83 | CGTTGATC | 0.0509
84 | AATAGTAG | 0.206
85 | CCATCGTA | 0.0169
86 | ATACCATA | 0.241
87 | ACAAATAG | 0.202
88 | TCACTAAA | 0.121
89 | AGTATAAG | 0.193
90 | ATTACGTC | 0.33
91 | GCCTAATA | 0.0577
92 | ATAATTCC | 0.163
93 | ACGCCGCG | -0.0869
94 | TTAACGAA | 0.179
95 | AAGTAAAC | 0.0216
96 | AGGCAGAA | -0.0515
97 | CATTACGA | 0.149
98 | ATTTCGAG | 0.141
99 | AAAAAACA | 0.315
100 | CATTATCA | 0.161

Row | Sequence | PBM E-score
101 | CGACCCCA | -0.16
102 | AACATAAG | 0.308
103 | GGGGGACC | -0.358
104 | ATATATAC | 0.299
105 | CCTATTAA | 0.0368
106 | ATCGACAT | 0.0988
107 | CAGTAAGC | 0.0593
108 | CTTGTATA | 0.127
109 | CGGCTCTA | -0.067
110 | ACTTTATC | 0.169
111 | GATGGAGC | -0.108
112 | ACAAACAA | 0.173
113 | CCAAGACG | -0.148
114 | GTCAAGTA | -0.12
115 | AAATAATT | 0.287
116 | ACCTGCTG | 0.0821
117 | GGATGATA | 0.122
118 | ACTTATAT | 0.29
119 | ACAACTGC | 0.0481
120 | ATTTAGTC | 0.167
121 | GACGCTGC | -0.0366
122 | GCGGTCGA | 0.0757
123 | ACCAATTA | 0.274
124 | GAGAACAA | 0.311
125 | ACCCATCT | 0.0208

Row | Sequence | PBM E-score
126 | ATGGTATA | 0.262
127 | CTGTACGA | 0.0353
128 | AATAGCGT | 0.195
129 | CCAGTAAG | -0.0333
130 | ATTAAATG | 0.266
131 | GGTAGTCA | -0.176
132 | GTATAAAA | 0.287
133 | ATTCACAA | 0.294
134 | ACAGACAC | -0.0498
135 | GGCATATA | 0.268
136 | CGTCCCTA | -0.206
137 | CTTAGTCA | 0.373
138 | CGTAAATA | 0.262
139 | GAGCCTTA | -0.0398
140 | CTAAGTAC | 0.016
141 | CAGTAATA | 0.307
142 | CTAAATTA | 0.212
143 | AGAGAACA | 0.206
144 | CTCGTAAG | 0.257
145 | ACGGAGAT | -0.0531
146 | ACCATATG | 0.122
147 | CCTAATAC | 0.122
148 | AATATCAG | 0.121
149 | GCTAATAA | 0.144
150 | CAGGTGCG | 0.015

Row | Sequence | PBM E-score
151 | TAGAGCAA | -0.0378
152 | CAATTTCA | 0.0657
153 | CTACTCTC | -0.0538
154 | CTTATTTA | 0.11
155 | ATTGCAAG | 0.0639
156 | CATAATGA | 0.118
157 | ACATTTTC | 0.125
158 | ATTGTTTA | 0.0804
159 | AATCGCGA | 0.255
160 | GTATTCAC | 0.113
161 | AGTAATAA | 0.254
162 | ATAACACA | 0.273
163 | GACTAATA | 0.326
164 | AATTTAGT | 0.21
165 | CATCAGAC | -0.133
166 | AGACATAA | 0.136
167 | ATTGTTCA | 0.159
168 | TCAAGCAA | -0.15
169 | CTACGTAA | 0.135
170 | ACAAAGAA | 0.257
171 | GAAAACTA | 0.16
172 | CCCACGTC | -0.122
173 | ACGGCGCA | 0.0681
